Rows were chosen to be rich in hits. Some 21% of all compounds tested hit in one or more screens of this group.
AMA1-RON2 inh: qHTS for Inhibitors of AMA1-RON; Towards Development of Antimalarial Drug Lead: Primary Screen | 360,000 compounds, 0.2% hits | AlphaScreen AMA1-biotinylated RON2 peptide binding | Potency, µM (highest dose often 58.2 µM), for the others: at the top dose activity change, negative = inhibition, usual class: inhibitors | Plasmodium falciparum AMA1 (3D7) - RON2 peptide interaction | AID 720542, 2013;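 note: potency is the fitted concentration of half-maximal effect; 0% = vehicle wells and -100% = peptide control; nearly all actives have a fitted effect of over 45% in size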
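AMA1 (3D7) with his tag at 25 nM final met compounds first, then biotinylated RON2 peptide at 25 nM; detection used donor plus acceptor beads, 10 µg/mL apiece, read by AlphaScreen after 30 min at room temperature.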
HCV inhibitor: qHTS Assay for Inhibitors of Hepatitis C Virus (HCV) | Potency, µM (doses to about 41.8 µM), for inactives: at the highest dose activity change, negative = inhibition, usual class: inhibitors | Huh7.5.1 HCVcc-Cre infection, luciferase reporter, 44 h | 340,000 compounds, 3.4% hits; note: potency is the fitted concentration of half-maximal effect; % is set by controls: 0 for no effect and ±100 for the full control effect
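Cells seeded at 1,000/well and cultured 4 h, then compounds added followed by HCVcc-Cre virus (~0.5 moi). After 44 h further culture, luciferase substrate was added, plates held 15 min at room temperature, and luminescence read for 15 sec.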
Shiga toxin inh: A qHTS for Small Molecule Inhibitors of Shiga Toxin; Vero cells, Shiga toxin protein synthesis inhibition reporter; inhibition, % at 38.7 µM; 290,000 compounds, 9.2% hits; in the data active = inhibition mostly above about 28%, no sharp cut-off; inactive = mostly below about 43%; note: 0% is about no effect
Pf growth 48h: Primary qHTS for delayed death inhibitors of the malarial parasite plastid, 48 hour incubation | 310,000 compounds, 5.9% hits | AID 504832, 2011 | Potency, µM (titrated, usually from 28.7 µM), for the others: top-dose activity change, negative = inhibition, usual class: inhibitors | P. falciparum luciferase growth in erythrocytes, 48 h; note: potency is the fitted concentration of half-maximal effect; % is set by controls: 0 for no effect and ±100 for the full control effect
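Read-out is firefly luciferase luminescence from an integrated reporter in P. falciparum, so falling signal marks reduced parasite growth. Infected erythrocytes were at 2% hematocrit and 0.1% parasitemia (final) in Albumax-supplemented RPMI 1640.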
CHX counter: Cycloheximide Counterscreen for Small Molecule Inhibitors of Shiga Toxin; cell reporter, cycloheximide protein synthesis inhibition counterscreen; max response, %; 300,000 compounds, 12% hits; AID 2314, 2010; in the data active = max response mostly above about 13%, no sharp cut-off; inactive = mostly below about 14%; note: read at 38.3 µM for the half of the compounds with a filed dose; 0% is about no effect
Pf growth 96h: Primary qHTS for delayed death inhibitors of the malarial parasite plastid, 96 hour incubation | Potency, µM (doses to about 28.7 µM), for the others: at the top dose activity change, negative = inhibition, usual class: inhibitors | AID 504834, 2011 | P. falciparum luciferase reporter growth, 96 h | 320,000 compounds, 6.9% hits; note: potency is the fitted concentration of half-maximal effect; % is set by controls: 0 for no effect and ±100 for the full control effect
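P. falciparum expressing integrated firefly luciferase, in erythrocytes at 2% hematocrit, 0.05% parasitemia, incubated with compounds 96 h at 37 C, 5% CO2. Growth inhibition read as loss of luminescence; two-generation exposure targets delayed-death apicoplast inhibitors.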
Active calls of the source: *; i = inactive; u = inconclusive; x = no result given; + = active, no number; [ ] = dose if it differs, or a comment. Unless noted, calls come from the whole dose curve; as a rule, active = well fitted curve in the direction sought with a large enough effect; inconclusive = small, poorly fitted or top-dose-only effect, or another doubt; inactive = no such curve, though single readings can be large; an effect the other way counts as inactive or inconclusive.

SMILES	AMA1-RON2 inh	HCV inhibitor	Shiga toxin inh	Pf growth 48h	CHX counter	Pf growth 96h
Cc1ccc2cccc(OCCCOc3ccccc3F)c2n1	5%	10µM*	x	3%	25*	44%
Cc1ncoc1C(=O)Nc1ccc2c(c1)OCCO2	4%	23%	77*	158%	47*	i
O=C(CSc1nc2ccccc2[nH]1)Nc1ccc2c(c1)OCCO2	-4%	-14%	39	30%	41*	4%
COc1cccc(/C=N/NC(=O)CNC(=O)/C=C\c2ccccc2)c1O	-8%	u	41*	5%	28*	-9%
CCOc1ccc(NC(=O)CN(C)C(=O)c2cn(-c3ccc(F)cc3)nc2-c2cccc(OC)c2)cc1OCC	-10%	u	x	12µM*	x	u
CC1(C)CC(=O)C=C(c2cccc(Br)c2)C1	-4%	-23%	x	-1%	x	u
CC(NC(=O)Cn1ccsc1=N)C12CC3CC(CC(C3)C1)C2 (centres undefined)	-3%	-16%	-30	u	-4	u
CCOC(=O)C(C)Sc1ncnc2nc[nH]c12 (centres undefined)	-6%	9%	11	-22%	1	u
CC1(C2CC2)NC(=O)N(CC(=O)NCc2ccc(Cl)cc2Cl)C1=O (centres undefined)	0%	18%	x	3%	x	-6%
Cc1ccccc1Oc1ccc2c(c1)[C@@H]1C[C@H](N(C)C(=S)Nc3ccc(F)cc3)[C@H]([C@H](C)O)C(=O)N1CC2	0%	x	x	x	x	x
CCOC(=O)c1c(NC(=O)CSc2nnc(-c3ccccc3)n2CC)sc(C(C)=O)c1C	-18%	u	-25	u	-12	u
CCn1cnc2cc(NCc3ccncc3)ccc21	8%	1%	32	10%	1	x
CCOC(=O)c1cocc1C(=O)O	-28%	33%	x	x	x	x
COc1cccc(CN2CCC2(C)C(=O)Nc2cccc3cccnc23)c1OC (centres undefined)	63%	x	x	x	x	x
CC(=O)Nc1ccc(S(=O)(=O)NC2CC(=O)N(c3ccc(C)cc3)C2)cc1 (centres undefined)	6%	-1%	x	8%	x	2%
CN(c1ccccc1)S(=O)(=O)c1cccc(NC(=O)CCNC(=O)c2ccccc2)c1	-9%	-20%	x	9.3µM*	x	u
COc1ccc(-c2cn3cccc(C)c3n2)cc1F	-2%	-35%	113*	i	57*	u
CCN1C(=O)[C@H]2[C@@H](c3ccc(-c4ccc(C(C)=O)cc4)c(OC)c3)N[C@@](Cc3ccccc3)(C(=O)OC)[C@H]2C1=O	-5%	u	x	8.3µM*	x	9.3µM*
Cc1cc(C)c(CSc2ncc(-c3ccc([N+](=O)[O-])cc3)[nH]2)c(C)c1	u	11µM*	-1	u	14	u
CN(C)C(CNC(=O)CNC(=O)Cc1cccc2ccccc12)c1ccccc1 (centres undefined)	5%	-20%	-8	-16%	-1	28%
COc1ccc(NC(=O)c2cc(S(=O)(=O)Nc3ccc(OC)cc3)cs2)cc1	-5%	u	15	u	7	-5%
COc1ccccc1C(=O)Nc1nnc(-c2ccc3c(c2)CCCC3)o1	111%	-8%	39	x	18	24%
Cc1ccc(C(=O)N/N=C\c2cccn2C)cn1	9%	6%	23	u	21	u
O=C(CN(c1ccc(Cl)c(Cl)c1)S(=O)(=O)c1ccccc1)N1CCc2ccccc2C1	-3%	u	-2	u	-2	105%
CN(CC(=O)Nc1ccc(F)cc1)C(=O)Cn1cnc2ccc([N+](=O)[O-])cc2c1=O	-8%	-17%	x	x	x	x
SMILES	AMA1-RON2 inh	HCV inhibitor	Shiga toxin inh	Pf growth 48h	CHX counter	Pf growth 96h
CSc1nc2c(c(=O)[nH]c(=O)n2C)n1CCCc1ccccc1	-8%	-8%	-5	4%	-3	16%
COc1ccc(NC(=O)c2cc3ccccc3cc2OC)cc1	2%	8.9µM*	69	u	29*	76%
CCn1ncc(/C=C/C(=O)C2CC2)c1C	-1%[11.6 µM]	32%	+	13%	24	4%
COCCCN1CCN(C2Cc3ccccc3Sc3ccc(Cl)cc32)CC1 (centres undefined)	-27%	-15%	-7	u	-3	u
CCCN(CCC)CCCNC(=O)c1ccc2c(Cl)c3c(nc2c1)CCC3	-2%	u	3	u	9	31%
CCOc1ccc(C(=O)Nc2ccc(N3CCCC3)cc2)cc1	u	u	33	u	19*	38%
COc1ccc([C@H]2N[C@]3(CCCN(Cc4ccc(Cl)cc4)C3=O)[C@H]3C(=O)N(Cc4ccccc4)C(=O)[C@@H]23)cc1	-12%	x	x	x	x	x
CC(=O)Nc1cccc(-c2csc(Nc3ccccn3)n2)c1	-7%	11µM*	90*	-13%	45*	137%
C=CCn1c(C)nnc1SCC(=O)Nc1nccs1	2%	16%	-3	u	1	3%
O=C(NC(=S)NCCc1ccccc1)C1CCCCC1	-4%	u	55*	-22%	34*	-1%
O=C(c1cn(-c2ccc(Cl)c(Cl)c2)nn1)C1CC1	3%	3%	51*	23%	37*	83%
COc1cc(OC)cc(C(=O)Nc2ccc3c(c2)CCCN3C(=O)c2cccs2)c1	0%	14µM*	0	u	-2	u
CCC(CC)NC(=O)CCCSc1nc2ccccc2[nH]1	-17%	-9%	-10	0%	12	9%
CCOc1ccc(NC(=O)CN(C)C(=O)c2sccc2-c2ccccc2)cc1OCC	-8%	u	x	u	x	u
COc1ccc(-n2c(C)nn(CCOc3ccccc3)c2=O)cc1	8%	15%	58*	64%	28*	116%
COc1cc(OC)cc(C(=O)N[C@H](C(=O)Nc2nc(-c3ccc(OC)c(OC)c3)cs2)C(C)C)c1	-5%	u	-4	13µM*	13	10µM*
COC(=O)c1ccccc1COc1cccn2c(N(C)C(=O)CCC3CCCC3)c(C)nc12	-21%	x	x	x	x	x
O=C(N/N=C/c1cccc(Oc2ccccc2)c1)c1ccccc1F	x	x	+	u	73*	u
CC(=O)Nc1cccc(NC(=O)CCNC(=O)c2ccccc2)c1	-5%	3.2µM*	22	1%[0.00184 µM]	-4	9%
CN(C)C(=O)c1cc(C(=O)c2ccc(C(F)(F)F)cc2)c[nH]1	9%	u	21	x	16*	153%
Cn1ncc(Br)c1C(=O)N1CCCCCC1	-1%	8%	-14	2%	-3	-28%
CC(=O)Nc1nc2ccccc2[nH]1	3%	9%	5	-3%	-3	-11%

High-throughput results: PubChem BioAssay, National Center for Advancing Translational Sciences (NCATS)
